Reference: PubChem BioAssay (NCI)
This is part of a sample that, as a whole, favours compounds with a hit. Of some 83,000 tested, about 20% had one in any assay.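 Growth was measured after 48 h exposure to one concentration of compound in 96-well plates. Values under 10 count as active.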 The source made the active and inactive calls.

Experiments:
Experiment in all cases: NCI-60 one-dose screen, 48 h (100 = growth as untreated, 0 = no growth, -100 = all killed)
Conditions in all cases: 10 µM unless noted
[1] = test system: NCI-H23 lung
[2] = test system: NCI-H226 lung
[3] = test system: NCI-H322M lung
[4] = test system: HOP-62 NSCLC
[5] = test system: NCI-H460 lung
[6] = test system: HOP-92 NSCLC
[7] = test system: NCI-H522 lung
[8] = test system: A549/ATCC NSCLC
[9] = test system: 786-0 renal
[10] = test system: COLO 205 colon

Measured: growth

Cc1ccc(/C=C/CC(=O)Nc2ccc(C(=O)Nc3ccc(F)cc3N)nc2)cn1
inactive: [1] 45.7% | [2] 50.3% | [3] 52.7% | [4] 51.1% | [5] 45.6% | [8] 43.8% | [9] 51.4% | [10] 25%
active: [6] -3.93% | [7] 2.35%

COc1ccc(Cn2cc3c(c2-c2ccccc2)CCCc2cnoc2-3)cc1
inactive: [1] 77.6% | [2] 79% | [3] 76% | [4] 63.8% | [5] 26.9% | [6] 72% | [7] 34.9% | [8] 56.6% | [9] 73.3% | [10] 40.9%

CCOC(=O)c1nn(-c2ccc(C)cc2)c(=O)c2c(N)c(C#N)c(-c3ccc(OC)cc3)cc12
inactive: [1] 101% | [2] 94.4% | [3] 97.4% | [4] 81.3% | [5] 101% | [6] 91.9% | [7] 86.7% | [8] 108% | [9] 108% | [10] 110%

CN1CCN(c2ccc3c(c2)nc(NNC(=O)c2ccncn2)c2cccn23)CC1
inactive: [1] 36.2% | [2] 44.5% | [3] 30.2% | [4] 35.7% | [5] 27.4% | [6] 53.1% | [7] 18.2% | [8] 23.3% | [10] 17.9%
active: [9] 9.5%

COc1ccc(Oc2ccc(C3CC(c4cc(OC)c(OC)c(OC)c4)=NN3C(C)=O)cc2)cc1 (stereo not given)
inactive: [1] 24.1% | [2] 17.1% | [3] 46.9% | [4] 48.1% | [5] 23.8% | [6] 12.2% | [7] 20% | [8] 24.8% | [9] 29.2% | [10] 11.1%

C(=C(\C1=NCCN1)n1cnc2ccccc21)/c1ccc2ccccc2c1
active: [6] -2.7%
inactive: [1] 65.4% | [2] 62.6% | [3] 73.2% | [4] 79.4% | [5] 86.5% | [7] 14.7% | [8] 86% | [9] 74.6% | [10] 77.1%

COc1ccccc1/C=C/C(=O)c1nnn(-c2ccc(C(=O)O)cc2)c1C
inactive: [1] 87.6% | [2] 94.7% | [3] 92.1% | [4] 110% | [5] 96.1% | [6] 101% | [7] 82.4% | [8] 90.3% | [9] 93.2% | [10] 110%

C/C=C/[C@@H]1C=C[C@@H]2C[C@H](C)CC[C@H]2[C@]1(C)/C(O)=C1/C(=O)[C@H](CO)N(C)C1=O
inactive: [1] 56.8% | [2] 69.1% | [3] 61.6% | [4] 37.9% | [5] 54.7% | [6] 56.9% | [7] 58.2% | [8] 42.3% | [9] 47.3% | [10] 78.1%

C=CCn1c(SCC(=O)Nc2cccc(C(=O)/C=C/c3ccc(OC)c(OC)c3)c2)nc2ccccc2c1=O
inactive: [1] 93.2% | [2] 83.7% | [3] 87.8% | [4] 103% | [5] 91.7% | [6] 84.6% | [7] 83.6% | [8] 89.1% | [9] 100% | [10] 116%

CCC(CC)n1c(=O)c(SC2=NC3C(NN2)N(CC)C(=O)N3CC)c(C(=O)O)c2ccccc21 (stereo not given)
active: [5] 3.21% | [7] -45% | [10] -53.4%
inactive: [1] 11.7% | [2] 36.1% | [3] 54.7% | [4] 33.6% | [6] 21.7% | [8] 36.5% | [9] 27.9%

O=c1oc2ccc(-c3ccc(F)cc3F)cc2c(=O)n1-c1cccc(C(F)(F)F)c1
inactive: [2] 13.4% | [4] 15% | [9] 14.7% | [10] 87.3%
active: [1] 0.0881% | [3] 3.52% | [5] 4.79% | [6] -25.6% | [7] 0.254% | [8] 9.67%

CN(c1ccc(F)cc1)S(=O)(=O)c1ccc(-c2cnc(C3CC3)o2)cc1
inactive: [1] 30.5% | [2] 60.5% | [3] 45.6% | [4] 44.1% | [5] 17.2% | [6] 81.1% | [7] 25.6% | [8] 31.1% | [9] 50.3%
active: [10] 6.42%

Cc1[nH]nc2ccc(-c3nc4cnc(N5CCN(C)CC5)cn4c3Nc3ccc(F)cc3Br)cc12
inactive: [1] 80.4% | [2] 87.9% | [3] 63.3% | [4] 67.1% | [5] 69.6% | [6] 61.5% | [7] 67.6% | [8] 58.7% | [10] 36.7%
active: [9] 4.67%

CCN1C(=O)N(CC)C2SC(N/N=C/c3ccc(F)cc3)=NC21 (stereo not given)
inactive: [1] 29.6% | [2] 48.1% | [3] 55.2% | [4] 33% | [8] 26.4% | [9] 30.3%
active: [5] 4.72% | [6] -0.0922% | [7] -32.8% | [10] -49.1%

C#CCOc1ccc(C(Nc2ccc(OC)cc2)c2nnnn2C2CCCCC2)cc1 (stereo not given)
inactive: [1] 99.8% | [2] 101% | [3] 97.3% | [4] 98.9% | [5] 103% | [6] 93.9% | [7] 89.3% | [8] 92.2% | [9] 95.5% | [10] 106%

O=C(Nc1ccc(Cl)cc1)Nc1nc2ccc([N+](=O)[O-])cc2s1
active: [1] -45.5% | [2] -15% | [3] 2.65% | [4] -33.5% | [5] -9.27% | [6] -25.9% | [7] -21.3% | [8] 1.71% | [9] 5.56% | [10] -62.6%

N/C(=N\c1nc2ccc([N+](=O)[O-])cc2s1)C(Cl)(Cl)Cl
inactive: [1] 91.3% | [2] 85.2% | [3] 10.5% | [4] 41.9% | [5] 14.3% | [6] 36.2% | [7] 85.3% | [8] 26.5% | [9] 80.5% | [10] 32%

Cc1cc(F)cc(NS(=O)(=O)c2ccc(-c3cnc(C4CC4)o3)cc2)c1
active: [7] 8.89% | [10] 1.45%
inactive: [1] 19.8% | [2] 53.8% | [3] 46.9% | [4] 34.2% | [5] 13.8% | [6] 35.6% | [8] 27.8% | [9] 47%

CCc1ccc(NC(=O)N[C@@H](Cc2cc(F)cc(F)c2)C(=O)N[C@@H]2C(=O)N3CCC[C@H]3C(=O)N3CCO[C@H](C)[C@H]3C(=O)N[C@@H](CO)C(=O)N3C[C@H](C)C[C@H]3C(=O)O[C@H]2C)c(F)c1
inactive: [1] 35.4% | [3] 50.8% | [4] 32.6% | [5] 16.3% | [7] 17.5% | [8] 26.9% | [9] 39.8%
active: [2] 4.36% | [6] -1.76% | [10] -42.7%

Cc1cc(O)c2c(c1)C(=O)C(c1c(C)cc3c(c1O)C(=O)C=CC3=O)=CC2=O
active: [7] -36.9% | [10] -19.3%
inactive: [1] 89.9% | [2] 97.7% | [3] 110% | [4] 98.6% | [5] 109% | [6] 108% | [8] 98.6% | [9] 37.4%

Nc1ccc(-c2nnc(SCc3ccc(O)c4ncccc34)o2)cc1
active: [1] 3.69% | [2] -12.5% | [3] -0.446% | [4] -5.24% | [5] -46.8% | [6] -36.8% | [7] -2.05% | [8] -1.54% | [9] 7.93% | [10] 1.77%

NC(=O)N1N=C(c2cc3ccccc3oc2=O)CC1c1cn(-c2ccccc2)nc1-c1ccc(Cl)cc1 (stereo not given)
inactive: [1] 41.8% | [2] 50.4% | [3] 52% | [4] 43.1% | [5] 22.2% | [6] 42.6% | [7] 45.2% | [8] 29.6% | [9] 39.3% | [10] 28.8%

O=C(/C=C/c1cn(-c2ccccc2)nc1-c1ccc(Cl)cc1)c1cc2ccccc2oc1=O
inactive: [1] 78.3% | [2] 66.1% | [3] 77.7% | [4] 82.4% | [5] 54.6% | [6] 79.6% | [7] 71% | [8] 88.7% | [9] 46% | [10] 84.9%

O=C(/C=C1\C=CN(CCCCO)c2ccccc21)n1ccc2ccccc21
inactive: [1] 101% | [2] 86.4% | [3] 102% | [4] 84.2% | [5] 103% | [6] 98.4% | [7] 99.7% | [8] 105% | [9] 107% | [10] 104%

C=CCn1c(SCC(=O)c2ccc(OC)cc2)nnc1-c1ccc(OC)cc1
inactive: [1] 97.6% | [2] 87.1% | [3] 97.4% | [4] 102% | [5] 102% | [6] 88.9% | [7] 99% | [8] 99.2% | [9] 99.4% | [10] 98.8%

COc1cc2cc(Oc3ccc(NC(=O)c4cccc(C(F)(F)F)c4)cc3)c(C)nc2cc1OCCN(C)C
inactive: [1] 90.4% | [2] 95.5% | [3] 104% | [4] 97.9% | [5] 47.1% | [6] 62% | [7] 99.9% | [8] 89.2% | [9] 60.1% | [10] 95.8%
